# HepG2 tox: qHTS for Inhibitors of TGF-b: Cytotox Counterscreen; HepG2 CAGA-GFP viability, ATP luminescence, 18 h; Potency, µM (top dose mostly 46.1 µM), inactives show top-dose activity change, negative = cytotoxicity, most hits filed as cytotoxic; hit rate 0.76% among 410,000; AID 588856, 2011; further: potency means the concentration at half of the fitted maximal effect
#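 CellTiter-Glo luminescence gave cytotoxicity after 18 hours at 37 degrees C. The cells were HepG2 CAGA-GFP in 1% FBS DMEM, stimulated with 500 pg/mL TGF-beta after compound addition. %Activity was normalised to no-cell wells (complete cell-killing) and DMSO (no toxicity), and curves were fitted and classified.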
# Giardia kill: Small Molecules that selectively kill Giardia lamblia: qHTS; Giardia lamblia trophozoite viability; activity change, % at 7.66 µM, hits read low; hit rate 0.15% among 340,000; in the data active means activity change below about -80%; inconclusive means between about -30% and that limit;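 further: parasites exposed to compound for two days anaerobically before the ATP read; on the % scale 0 is the no-effect control and ±100 the full control effect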
#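 Giardia lamblia trophozoites (100 cells/well) were incubated with compounds for 48 h at 37 deg C under anaerobic conditions. Viability was read as ATP content by one-step luminescence after 15-30 min at room temperature.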
# TGFb inhibitor: qHTS for Inhibitors of TGF-b; HepG2 CAGA-GFP TGF-b/SMAD3 reporter, GFP fluorescence, 18 h; TGF-beta stimulated, 500 pg/mL final; Potency, µM (doses to about 46.1 µM), without a hit: at the top dose activity, negative = inhibition, actives largely listed as inhibitors; hit rate 1.2% among 410,000; further: potency means the concentration at half of the fitted maximal effect; on the % scale 0 is the no-effect control and ±100 the full control effect; nearly all actives have a fitted effect of over 65% in size
#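 First, reporter cells (HEPG2 CAGA-GFP) rested 2 h at 37 degrees C. Next, compounds were pinned in and TGF-beta added to 500 pg/mL final. After 18 h, GFP was imaged per cell and summed per well.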
# HT1080-NT tox: qHTS for induction of synthetic lethality in tumor cells producing 2HG: qHTS for the HT-1080-NT fibrosarcoma cell line | HT-1080-NT fibrosarcoma viability, CellTiter-Glo ATP luminescence, 48 h | Potency, µM (top dose mostly 46.1 µM), for the others: at the highest dose activity, negative = less viability, actives largely listed as cytotoxic | hit rate 1.6% among 360,000 | AID 686970, 2013;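 further: NT is the 2HG producing partner of a matched IDH1 knockdown line; potency means the concentration at half of the fitted maximal effect; 0% = DMSO-treated cells and -100% = media-only wells without cells; nearly all actives have a fitted effect of over 55% in size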
#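 750 cells/well, RPMI + 5% FBS; 2 h settle, compound pin-transfer, 48 h at 37 degrees C. CellTiter-Glo 10 min RT, luminescence. Normalized to DMSO and media-only wells.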
# HT1080 IDH1KD tx: qHTS for induction of synthetic lethality in tumor cells producing 2HG: qHTS for the HT-1080-IDH1KD cell line; AID 686971, 2013; Potency, µM (series often up to 46.1 µM), for inactives: at the top dose activity, negative = toxicity, actives largely listed as cytotoxic; HT-1080 IDH1 knockdown viability, ATP luminescence, 48 h; hit rate 2% among 360,000;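 further: potency means the concentration at half of the fitted maximal effect; 0% = DMSO wells and -100% = cell-free medium wells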
#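 IDH1KD HT-1080 cells, 750/well, RPMI + 5% FBS; compound pinned after 2 h settling; 48 h, 37 °C; CellTiter-Glo luminescence; % activity normalised to DMSO and no-cell wells; curves fitted, classed by r2 and efficacy.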
# IL-1B inflam inh: qHTS for Inhibitors of Inflammasome Signaling: IL-1-beta AlphaLISA Primary Screen; THP-1 LPS/ATP IL-1B secretion, AlphaLISA, 16 h; hits give low values; activity change, % at 57.5 µM; hit rate 4.7% among 360,000; AID 743279, 2014; in the data active means activity change below about -50%; inconclusive means mostly about -30% to -49%; further: on the % scale 0 is the no-effect control and ±100 the full control effect
#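 Secreted IL-1B measured by AlphaLISA bead assay after 16 h compound exposure of THP-1 cells; compounds (final up to 57.5 uM) added 1 h before LPS (250 ng/mL) and ATP (1.25 mM) stimulation; lower signal means less secretion.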
# Numbers without * were called inactive; u = inconclusive; x = not tested or not shown; [ ] = dose if it differs, or a comment. Shown are actives, neighbours in structure and some others; about 6.5% of the full set was active somewhere. Unless noted, the call rests on the fitted dose curve; in most records, active means well fitted curve in the direction sought with a large enough effect; inconclusive means small, poorly fitted or top-dose-only effect, or another doubt; inactive means no such curve, though single readings can be large; an effect the other way counts as inactive or inconclusive.
SMILES,HepG2 tox,Giardia kill,TGFb inhibitor,HT1080-NT tox,HT1080 IDH1KD tx,IL-1B inflam inh
CCC(=O)N1N=C(c2c(O)n(C)c(=O)n(C)c2=O)CC1c1ccccc1 (centres undefined),5%,4,-23%,u,6.5µM*,250
COc1cccc(CCNCc2ccc(SC)cc2)c1,-28%,-1,6%,-19%,-14%,-65*
CCOC(=O)C1=C(N)OC2=C(C(=O)CCC2)C12C(=O)N(CC(N)=O)c1ccccc12 (centres undefined),-69%,-9,11%,15%,5%,-8
O=C(Nc1ccccc1)C1CC(=O)N(C2CCCCC2)C1 (centres undefined),-4%,-11,u,3%,0%,-6
COc1cc(C2c3cc(O)c(OC)cc3CC3C(=O)OCC32)ccc1O (centres undefined),2%,16,0%,-2%,2%,-1
COc1cc(/C=C/c2nc3ccccc3c(=O)n2-c2ccc(O)cc2)ccc1O,-111%,-26,u,16µM*,18µM*,-65*
CNC(=O)Oc1ccccc1C1CCCCC1,-18%,11,-7%,-7%,13%,-1
CCn1c(O)c(C=NCCc2c[nH]c3ccccc23)c(=O)[nH]c1=O,-13%,-2,3%,3%[9.24 µM],-4%,12
O=Cc1cn(Cc2cccc(F)c2)c2ccccc12,-45%,7,u,-14%,-12%,21
OC1(c2ccc(Cl)cc2)CCN(Cc2c[nH]c3ccccc23)CC1,-38%,23,u,18µM*,18µM*,u
Cc1nc2cc(C(F)(F)F)ccc2n1C1CCN(Cc2nnnn2Cc2ccc3c(c2)OCO3)CC1,-37%,-5,u,23µM*,29µM*,-71*
CCC(C)N1C(=O)/C(=C\c2cnc(N(C)C)nc2)C(=O)NC1=S (centres undefined),5%,27,1%,u,-25%,-52*
Cc1cccc(OC(=O)N2CCOCC2)c1,-3%,-1,6%,3%,2%,6
C/C(=N\Nc1ccccc1)c1c(O)n(Cc2ccccc2)c(=O)[nH]c1=O,17%,13,-2%,u,u,-4
C[C@H]1CC[C@@H]2[C@@H](C)[C@H]3[C@H](C[C@H]4[C@@H]5CC=C6C[C@@H](O[C@@H]7O[C@H](CO)[C@H](O)[C@H](O[C@@H]8O[C@H](CO)[C@@H](O)[C@H](O)[C@H]8O)[C@H]7O[C@@H]7O[C@@H](C)[C@H](O)[C@@H](O)[C@H]7O)CC[C@]6(C)[C@H]5CC[C@]34C)N2C1,13µM*,-3,u,3%,-11%,-98*
O=C1NC(=O)C(=Cc2ccc(-c3ccc(Cl)cc3)o2)C(=O)N1,-29%,-2,u,1%,7%,-108*
COc1cc(OC)c(OC)cc1C=O,-53%,u,-2%,29%,3%,0
CCn1nc(-c2ccccc2)nc2c(=O)n(C)c(=O)nc1-2,-96%,-89*,0.56µM*,4.1µM*,5.8µM*,-114*
Clc1cccc(CNCCc2c[nH]c3ccccc23)c1,-4%,-9,-9%,18µM*,16µM*,-92*
CCOC(=O)c1cnc(SCc2ccc(Cl)c(Cl)c2)nc1N1CC1,-21%,10,0%,u,9.2µM*,-14
COC1C(O)C(C)OC(OC2CCC3(C)C(CCC4C3C(O)CC3(C)C(C5=CC(=O)OC5)CCC43O)C2)C1O (centres undefined),-38%,0,2µM*,1.5µM*,0.82µM*,0
Cc1ccccc1Cc1c(C)nc2c(C(=O)NCc3ccco3)cnn2c1C,-8%,18,u,u,u,u
Clc1cc(Cl)cc(NC2=NCCS2)c1,10%,8,6%,-4%,-6%,39
CCC1(c2ccc(N)cc2)CCC(=O)NC1=O (centres undefined),0%,9,-1%,u,10%,32
COC(=O)C1=C(c2ccc(F)cc2OCc2ccccc2)C[C@@H]2CC[C@H]1N2C(=O)NCc1ccc([N+](=O)[O-])cc1,4%,u,u,-9%,-19%,-58*
SMILES,HepG2 tox,Giardia kill,TGFb inhibitor,HT1080-NT tox,HT1080 IDH1KD tx,IL-1B inflam inh
COc1ccc(CCNCc2c(OC)ccc3ccccc23)cc1,-54%,-1,-2%,u,-24%,-64*
COc1ccc(-c2cc(-c3ccccc3)[n+](C)c(-c3ccccc3)c2)cc1,-13%,7,u,u,15µM*,-90*
COC(=O)C1=C(C)NC(C)=C(C(=O)OC)C1c1ccccc1[N+](=O)[O-],-7%,3,x,u,3.7µM*,0
N#Cc1c(Br)n(C2OC(CO)C(O)C2O)c2ncnc(N)c12 (centres undefined),-13%,49,u,7.3µM*,3.3µM*,-69*
CCc1cccc(NC(=O)CN2C(=O)CN=C(c3ccccc3F)c3cc(Cl)ccc32)c1,-55%,x,13µM*,x,x,x
C[C@]12CCC3C(C[C@@H](O)[C@H]4C[C@@H](O)CC[C@]34C)C1CC[C@@H]2O (some centres undefined),12%,1,-1%,12%,14%,-6
CC(C)CC(N)c1csc(NC(=O)Nc2ccccc2-c2ccccc2)n1 (centres undefined),-97%,x,u,u,-21%,u
Cc1ncc([N+](=O)[O-])n1CCOc1nonc1N,6%,-87*,-14%,0%,0%,4
Nc1c(C(=O)NCC2CCCO2)c2nc3ccccc3nc2n1Cc1ccco1 (centres undefined),8%,-15,-14%,u,u,-71*
Cc1ccc(CN2C(=O)c3ccccc3Sc3ccc(C(=O)N4CCC5(CC4)OCCO5)cc32)cc1,-37%,x,u,x,x,x
COC(=O)c1cc(C(O)(C(=O)OC)C(F)(F)F)c(/N=C/N(C)C)s1 (centres undefined),-2%,8,-5%,9%,14%,23
